KB-3-1 cytotox – qHTS assay for MDR1-selective chemotherapeutics: Primary screen using the parental adenocarcinoma cell KB-3-1; KB-3-1 viability, CellTiter-Glo ATP luminescence, 72 h; Potency, µM (titrated, usually from 46.1 µM), usual class: cytotoxic; actives 1.4% (n = 400,000); note: % is set by controls: 0 for no effect and ±100 for the full control effect; nearly all actives have a fitted effect of over 60% in size
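Parental KB-3-1 adenocarcinoma cells in phenol-red-free DMEM with 10% FBS were pin-treated with compounds at several concentrations, incubated 72 h at 37 °C, and viability read by CellTiter-Glo luminescence; concentration-effect curves were fitted after normalization.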
HT1080-NT tox – qHTS for induction of synthetic lethality in tumor cells producing 2HG: qHTS for the HT-1080-NT fibrosarcoma cell line | HT-1080-NT fibrosarcoma viability, CellTiter-Glo ATP luminescence, 48 h | Potency, µM (series often up to 46.1 µM), inactives show at the top dose activity, negative = less viability, usual class: cytotoxic | actives 1.6% (n = 360,000) | AID 686970, 2013;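 note: NT is the 2HG producing partner of a matched IDH1 knockdown line; 0% = DMSO-treated cells and -100% = media-only wells without cells; nearly all actives have a fitted effect of over 55% in size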
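HT-1080-NT fibrosarcoma cells (2HG-overproducing), 750 cells/well in RPMI with 5% FBS, dosed after 2 h and incubated 48 h at 37C. CellTiter-Glo luminescence normalized to DMSO and no-cell wells; concentration-response curves fitted and classed.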
HT1080 IDH1KD tx – qHTS for induction of synthetic lethality in tumor cells producing 2HG: qHTS for the HT-1080-IDH1KD cell line; Potency, µM (titrated, usually from 46.1 µM), without a hit: at the top dose activity, negative = toxicity, most hits filed as cytotoxic; HT-1080 IDH1 knockdown viability, ATP luminescence, 48 h; actives 2% (n = 360,000);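 note: 0% = DMSO wells and -100% = cell-free medium wells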
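Assay cells: HT-1080 with IDH1 knockdown, 750 per well, RPMI/5% FBS. Exposure: 48 h at 37 °C following 2 h pre-incubation. Read: CellTiter-Glo luminescence; fitted concentration-response, curve class assigned.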
KB-V1 cytotox – qHTS assay for MDR1-selective chemotherapeutics: Primary screen using the drug-selected MDR subline cells KB-V1. KB-V1 MDR cells viability, CellTiter-Glo, 72 h. Potency, µM (series often up to 46.1 µM), actives largely listed as cytotoxic. actives 3.4% (n = 400,000); note: % is set by controls: 0 for no effect and ±100 for the full control effect; nearly all actives have a fitted effect of over 60% in size
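KB-V1 MDR subline cells in DMEM (phenol-red free, 10% FBS) exposed to compounds in qHTS concentration series for 72 h at 37 degrees C. Viability read by CellTiter-Glo luminescence; concentration-effect curves fitted after normalization and correction.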
SW480 rerep – A quantitative high throughput screen for small molecules that induce DNA re-replication in SW480 colon adenocarcinoma cells. SW480 DNA re-replication, Hoechst DNA content imaging, 48 h. Potency, µM (top dose mostly 46.1 µM), inactives show at the top dose re-replication activation, actives largely listed as activators. actives 1.8% (n = 340,000). AID 624297, 2012; note: % of control where 0% means no effect; nearly all actives have a fitted effect of over 55% in size
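Treated cells incubate 48 hr (37 C, 5% CO2), are stained 40 min with Hoechst, and nuclear fluorescence is enumerated; a rise in nuclei with high DNA signal marks re-replication.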
MCF10A rereplic – A quantitative high throughput screen for small molecules that induce DNA re-replication in MCF 10a normal breast cells; MCF 10A DNA re-replication, Hoechst nuclear intensity, 48 h; Potency, µM (top dose mostly 46.1 µM), for the others: top-dose activity, positive = re-replication, usual class: activators; actives 2.9% (n = 350,000); AID 624296, 2012; note: % of control where 0% means no effect; nearly all actives have a fitted effect of over 50% in size
Starred values were filed as active, the others as inactive; i = inactive; ? = inconclusive; nt = no result shown; [ ] = remark or other dose. Hits are enriched below; roughly 8% of the tested compounds scored in any of these assays. Calls come from the whole dose curve; as a rule, active = well fitted curve in the direction sought with a large enough effect; inconclusive = small, poorly fitted or top-dose-only effect, or another doubt; inactive = no such curve, though single readings can be large; an effect the other way counts as inactive or inconclusive. Potency is the fitted concentration of half-maximal effect.

SMILES | KB-3-1 cytotox | HT1080-NT tox | HT1080 IDH1KD tx | KB-V1 cytotox | SW480 rerep | MCF10A rereplic
CCOc1ccc(-c2nnc(SCC(=O)Oc3ccccc3)o2)cc1 | i | nt | nt | i | nt | nt
Cc1cc(N2CCN(C)CC2)nc2ccc(NC(=S)N3CCN(c4ccc(F)cc4)CC3)cc12 | i | ? | ? | i | ? | ?
CCCCOc1cccc(C(=O)NC(=S)Nc2cccnc2)c1 | i | -3% | 1% | 18µM* | -6% | 3%
CCOCCc1nnc(NC(=O)C(=O)c2cc(C)n(-c3cccc(Cl)c3)c2C)s1 | i | nt | nt | i | nt | nt
COc1ccc2nc(NC(=O)c3ccccc3O)sc2c1 | ? | ? | -28% | i | ? | 21µM*
CCc1ccc(-c2csc3[n+]2CCN3C(C)=O)cc1 | i | 0% | -4% | i | 2.3µM* | ?
O=C(COc1ccc(S(=O)(=O)NC2CCCCC2)cc1Cl)N1CCN(c2ccccc2)CC1 | i | -13% | ? | 5.8µM* | 13% | 25%
CCN(CC)S(=O)(=O)c1ccc(-c2nnc(SCC(=O)N3c4ccccc4CC3C)n2CC)cc1 (centres undefined) | i | 0% | -2% | 21µM* | -5% | 3%
COc1cc2c(c(OC)c1)C(c1cccc(F)c1F)CC(=O)N2 (centres undefined) | i | nt | nt | i | nt | nt
CC(=O)c1c(C(C)=O)c(C)n(-c2ccc(C)c(NC(=O)c3ccccc3Cl)c2)c1C | i | 0% | -22% | 3.7µM* | 8% | -6%
Cc1cccn2c(=O)c3cc(C#N)c(=NC(=O)c4ccncc4)n(CCCOC(C)C)c3nc12 | i | -12% | -3% | i | ? | 4.6µM*
Cc1ccc(C(=O)CSc2nc(C)cc(C)c2C(N)=O)cc1 | i | ? | ? | 16µM* | -27% | 154%
Nc1ccc(Cc2ccc(C=O)cc2)cc1 | i | nt | nt | i | nt | nt
COc1ccc2c(ccc[n+]2CC(=O)c2ccc(C)cc2)c1 | ? | 0% | -26% | i | 2% | 5%
O=C(c1cccc(N2CCCC2=O)c1)N1CCN(c2cccc(Cl)c2)CC1 | 5.2µM* | ? | 13µM* | ? | -5% | 0%
O=C(Nc1cccc(F)c1)c1ccc(Cn2cc([N+](=O)[O-])cn2)o1 | i | -19% | -2% | 13µM* | 3% | -1%
Cc1ccc2nc(C3CCCN3Cc3nc(CCC(C)C)no3)[nH]c2c1 (centres undefined) | i | -12% | -11% | 6.5µM* | -4% | -1%
CC1CCN(CCCCOc2ccc([N+](=O)[O-])cc2)CC1 | i | 0% | 9% | i | -3% | 10%
COC(=O)c1ccccc1SCC(=O)Nc1ccc(N2CCOCC2)cc1 | i | 1% | -1% | i | 0% | 6%
O=C(Cc1ccc(NC(=O)N2CCCCc3ccccc32)cc1)NCc1ccccc1Br | i | nt | nt | i | nt | nt
Oc1ccc(Br)cc1-c1nc2cnccn2c1NC1CCCC1 | ? | -13% | -13% | 23µM* | ? | ?
CS(=O)(=O)N1CCC(N2CCN(Cc3ccccc3)C(=O)C2=O)CC1 | i | nt | nt | i | nt | nt
CN(C)c1ccc(C(=O)c2ccc(N(C)C)c3ccccc23)cc1 | 0.092µM* | ? | 0.026µM* | ? | 0.41µM* | 0.21µM*
